# Data: PubChem BioAssay (NCI)
# The panel holds about 83,000 compounds, 20% with a hit somewhere; the sample as a whole holds those more often.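 Percent growth is the endpoint: 0 to 100 indicates growth inhibition (40 means 60% inhibition), 0 means no net growth, and negative values indicate cell death.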 A number with no mark means an inactive call. The source made the active and inactive calls. Rule for the calls: active = growth percent below 10; inactive = the rest.
# Test system: MDA-MB-468 breast
# Assay: NCI-60 one-dose screen, 48 h (100 = growth as untreated, 0 = no growth, -100 = all killed)
# Conditions: 10 µM unless noted
row,SMILES,growth
1,O=C(Nc1ccc2ncnc(Nc3ccc(Oc4cccc(F)c4)c(Cl)c3)c2c1)c1ccc(CNCCO)cc1,-46% (active)
2,c1ccc(CCn2nnc3c(Nc4ccc(N5CCOCC5)cc4)ncnc32)cc1,76%
3,Cc1ccc(S(=O)(=O)Oc2ccc3c4c(c(=O)oc3c2)CCCCC4)cc1,35.5%
4,O=C(CSc1nnc(-c2ccc(Cl)cc2)o1)c1ccccc1,97.1%
5,O=C(Nc1ccc2ccccc2c1)c1cc2ccccc2cc1O,123%
6,COc1cc(C(O)C2C(=O)OCC2C2(c3ccc4c(c3)OCO4)SCCCS2)cc(OC)c1OC (stereo not given),92.2%
7,Cc1ccc(C(C)C)c(OCC(=O)O)c1,98.9%
8,CC(C)(C)CC(C)(C)Nc1c(-c2ccc3c(c2)OCO3)nc2cnccn12,95.2%
9,CCn1ccnc1C(=O)/C=C/c1ccc(CC(=O)Nc2ccc(F)cc2)cc1,-13.8% (active)
10,CCCCc1nc(Cl)c(C2CC(c3ccc(Cl)cc3)=NN2c2cc(Cl)cc(Cl)c2)[nH]1 (stereo not given),88.3%
11,Nc1n[nH]c2cccc(C#Cc3cccc(NC(=O)c4cc(F)cc(C(F)(F)F)c4)c3)c12,92.2%
12,N#Cc1c(-c2ccc(Cl)cc2)nc(SCc2ccc([N+](=O)[O-])cc2)nc1N1CCNCC1,-44.2% (active)
13,CC1C(/C=N/NC(N)=S)C(C#N)(C#N)C1(C#N)C#N (stereo not given),113%
14,C[C@]12C=CC(=O)C=C1CCC1C2[C@@H](O)C[C@@]2(C)C1CC[C@]2(O)C(=O)COC(=O)CCC(=O)O (stereo not given in full),115%
15,Cc1cc(C)nc(SCC(=O)Nc2cccc(N=Cc3ccccc3O)c2)n1,87.8%
16,CC12CCC3c4ccccc4CCC3(CO1)C2 (stereo not given),88.7%
17,Cn1cc(-c2nc(-c3c[nH]c4ncccc34)cs2)c2ccccc21,-19% (active)
18,O=C1C(Cl)=C(Nc2ccc(O)cc2)C(=O)N1Cc1ccc(Cl)cc1,5.88% (active)
19,COc1cc2c(cc1I)-c1c(cc(OC)c(OC)c1OC)CC[C@@H]2NC(C)=O,-6.02% (active)
20,COc1cccc(-c2nc3sccn3c2-c2ccnc(NCCCNS(=O)(=O)c3cccc(Cl)c3)c2)c1,24.6%

row,SMILES,growth
1,CC1CCC2(C(=O)O)CCC3(C)C(=CCC4C5(C)CCC(O)C(C)(C)C5CCC43C)C2C1C (stereo not given),24.5%
2,Cc1cc(O)ccc1O,107%
3,COC(=O)[C@H](Cc1ccc(O)cc1)NC(=O)[C@@H](OC)[C@@H]1Cc2cc3cc(OC4CC(OC5CC(O)C(O)C(C)O5)C(O)C(C)O4)c(C)c(O)c3c(O)c2C(=O)[C@H]1OC1CC(OC2CC(OC3CC(C)(O)C(O)C(C)O3)C(O)C(C)O2)C(O)C(C)O1 (stereo not given in full),-25.5% (active)
4,CC(C)COCC(CN(Cc1ccccc1)c1ccccc1)N1CCCC1 (stereo not given),32.7%
5,O=C(c1ccc(Cl)cc1)C1C(c2ccccc2)C1[N+](=O)[O-] (stereo not given),111%
6,O=C(/C=C/c1ccc(B(O)O)cc1)/C=C/c1ccc(B(O)O)cc1,1.24% (active)
7,c1ccc(CN2COc3c(ccc4c3OCN(Cc3ccccc3)C4)C2)cc1,0.865% (active)
8,CCN(CCN(C)C)C(=O)CNCc1cc(C(N)=O)ccn1,101%
9,O=C(Nc1ccc(F)cc1F)c1cc(F)ccc1O,-0.731% (active)
10,CC1(C)CC[C@]23CC[C@]4(C)[C@H](CC[C@@H]5[C@@]6(C)CCNCC(C)(C)[C@@H]6CC[C@]54C)[C@H]2[C@H]1OC3,65.4%
11,CCCCCCCC(=O)SCC/C=C/[C@@H]1CC(=O)NCc2cccc(n2)CN(Cc2ccc(Cl)cc2)CC(=O)N[C@@H](C(C)C)C(=O)O1,44.6%
12,COc1cc2cc3c(nc2cc1OC)CCN3Cc1ccc(NC(=O)c2ccc(Cl)c(C(F)(F)F)c2)cc1,12.9%
13,C1=C2CCCC3=Cc4ccccc4OC23Oc2ccccc21,25.5%
14,COc1ccc(/C=C/C(=O)c2cc3c(N)c(C(=O)Nc4ccccc4Cl)sc3nc2C)cc1,5.35% (active)
15,COC(=O)c1cc2c3c(cc(O)c2[nH]1)N(C(=O)C1Cc2cc(OC)c(OC)c(OC)c2N1)CC3CCl (stereo not given),-41.8% (active)
16,CC1(C)[C@@H](OC(=O)CCC(=O)O)CC[C@]2(C)[C@H]3C(=O)C=C4[C@@H]5C[C@@](C)(C(=O)O)CC[C@]5(C)CC[C@@]4(C)[C@]3(C)CC[C@@H]12,-0.77% (active)
17,CCOC(=O)Nc1ccc2nc(N3CCCCCC3)sc2c1,-4.19% (active)
18,O=C1C(=O)c2cc([N+](=O)[O-])ccc2-c2ccccc21,-96.2% (active)
19,c1ccc2c(c1)nc(-n1ccnc1)c1nc3ccccc3n12,76%
20,CCOC(=O)C1C(=O)C(=O)N(C(C)C)C1C(=O)OCC (stereo not given),98.4%
